# Experimental data reported in PubChem BioAssay (NCATS).
# Records with an inconclusive call do not appear. A number with no mark means an inactive call. Calls of active or inactive are those of the source. Calls follow the shape of the dose curve; as a rule, active = well fitted curve in the direction sought with a large enough effect; inconclusive = small, poorly fitted or top-dose-only effect, or another doubt; inactive = no such curve, though single readings can be large; an effect the other way counts as inactive or inconclusive.
# Biological target: Aldehyde dehydrogenase, mitochondrial (Homo sapiens) (UniProt P05091)
# Assay: qHTS for Inhibitors of the Aldehyde Dehydrogenase Family (ALDH2) Primary screen (AID 2061308);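 also: plate controls were vehicle for no effect and reference inhibitor for full effect; nearly all actives have a fitted effect of over 55% in size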
# Conditions: ALDH2 enzyme inhibition qHTS, 1536-well; series mostly up to 56 µM; activity change, negative = inhibition: at the top concentration
row,Structure (SMILES),"activity change, negative = inhibition"
1,C[C@@H]1O[C@@H](O[C@H]2[C@@H]3C=CO[C@@H](O[C@@H]4O[C@H](CO)[C@@H](O)[C@H](O)[C@H]4O)[C@@H]3[C@@]3(CO)O[C@@H]23)[C@H](OC(=O)/C=C/c2ccc(O)c(O)c2)[C@H](O)[C@H]1O,-1.7% [at 16.9 µM]
2,CC(CO[C@@H]1O[C@H](COC(=O)/C=C/c2ccc(O)c(O)c2)[C@@H](O)[C@H](O)[C@H]1O)C1(O)COC(=O)C1 (stereo partly drawn),-1.74% [at 28 µM]
3,CN(CCCNC(=O)c1ccc2nc3c(c(Cl)c2c1)CCCC3)Cc1ccccc1,17.3%
4,COc1cc(C(=O)OC[C@H]2O[C@@H](Oc3ccccc3/C=C/C(=O)O)[C@H](O)[C@@H](O)[C@@H]2O)cc(OC)c1OC,-5.64% [at 28 µM]
5,C/C(=C\CC/C(C)=C/CC[C@]1(C)CCc2cc(O)cc(C)c2O1)CC/C=C(\C)C(=O)O,-24.6% [at 28 µM]
6,C=C1C(=O)O[C@@H]2C3C(=C(C)[C@@H](O)[C@@H](OC(=O)/C(=C/C)COC(C)=O)[C@@H]12)C(=O)[C@H]1O[C@@]31C (stereo partly drawn),1.26% [at 28 µM]
7,C=C1C(O)CC2C(C(=O)O)=COC(OC3OC(CO)C(O)C(O)C3OC(=O)/C=C\c3ccc(O)cc3)C12 (stereo not drawn),-11.2% [at 28 µM]

# Biological target: Retinaldehyde dehydrogenase 3 (Homo sapiens) (UniProt P47895)
# Assay: qHTS for Inhibitors of the Aldehyde Dehydrogenase Family (ALDH1A3) Confirmatory screens (AID 2061311); also: nearly all actives have a fitted effect of over 60% in size; also: potency is read from the fitted curve at half-maximal effect; as to activity change, negative = inhibition: % is scaled to controls: 0 for no effect and ±100 for the full control effect
# Conditions: ALDH inhibition qHTS; series mostly up to 46 µM; activity change, negative = inhibition: at the top concentration
Structure (SMILES),Potency,"activity change, negative = inhibition",outcome
CO/N=C(/C(=O)N[C@@H]1C(=O)N2C(C(=O)O)=C(CSC(=O)c3ccco3)CS[C@H]12)c1csc(N)n1,7.12 µM (active),–,–
Cc1ccc(C(=O)Nc2noc3ccccc23)cc1,1.27 µM (active),–,–
OC[C@H]1O[C@@H](Oc2cc(O)cc(-c3cc4ccc(O)cc4o3)c2)[C@H](O)[C@@H](O)[C@@H]1O,12.3 µM (active),–,–
CNC(=S)NS(=O)(=O)c1cc(CCNC(=O)c2cc(Cl)ccc2OC)ccc1OC,–,-9.28%,–
Cc1nn(C)c2c1C(c1ccc(C(F)(F)F)cc1)C(C#N)=C(N)O2 (stereo not drawn),–,–,inactive
CC(C)(Oc1ccc(-c2nc3cc(Cl)ccc3s2)cc1)C(=O)O,12.6 µM (active),–,–
COc1cc(OC)c(NC(=O)c2ccc(Cc3cc4c(cc3C)C(C)(C)CCC4(C)C)o2)c(OC)c1,4 µM (active),–,–
O=[N+]([O-])c1ccc(-[n+]2nc(-c3ccccc3)nn2-c2ccc(I)cc2)cc1,11.3 µM (active),–,–
COc1ncc(Nc2ncc([C@@H](C)N3CCN(S(C)(=O)=O)CC3)cc2-c2nc(C)nc(N)n2)cc1F,10 µM (active),–,–
CCCC/C=C\CCCCCc1cc(=O)c2ccccc2n1C,–,-15.5% [at 25.8 µM],–
CC(=O)c1c(C)cc2cccc(O)c2c1O[C@@H]1O[C@H](CO)[C@@H](O)[C@H](O)[C@H]1O,3.12 µM (active),–,–
COc1ccc(CC2C(=O)NC(C)C(=O)N(C)C3Cc4ccc(cc4)Oc4cc(ccc4OC4OC(CO)C(O)C(O)C4O)CC(C(=O)NC(C)C(=O)NC(C)C(=O)N2C)N(C)C3=O)cc1 (stereo not drawn),4.78 µM (active),–,–
CN(CCCNC(=O)c1ccc2nc3c(c(Cl)c2c1)CCCC3)Cc1ccccc1,8.96 µM (active),–,–
COc1cc(C(=O)OC[C@H]2O[C@@H](Oc3ccccc3/C=C/C(=O)O)[C@H](O)[C@@H](O)[C@@H]2O)cc(OC)c1OC,9.79 µM (active),–,–
C/C(=C\CC/C(C)=C/CC[C@]1(C)CCc2cc(O)cc(C)c2O1)CC/C=C(\C)C(=O)O,–,–,inactive
C=C1C(=O)O[C@@H]2C3C(=C(C)[C@@H](O)[C@@H](OC(=O)/C(=C/C)COC(C)=O)[C@@H]12)C(=O)[C@H]1O[C@@]31C (stereo partly drawn),–,-14.6% [at 25.8 µM],–
